Assay results from PubChem BioAssay (NCATS).
Inconclusive results are not listed. Active and inactive are the calls of the source. Unless noted, how the calls were made is not given here.

Tests used:
[1] = qHTS profiling for inhibitors of Plasmodium falciparum (3D7) proliferation (AID 743322);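 further: infected erythrocytes exposed to compound for 72 h before lysis; 100% = DMSO vehicle wells and 0% = 0.29 µM artemisinin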; settings: P. falciparum 3D7 proliferation; at 28.7 µM (top of the series) unless noted
In short: (§1)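 Parasite DNA was quantified by SYBR Green I fluorescence (ex 485, em 535 nm) after overnight lysis in saponin/Triton buffer at room temperature. Cultures at 0.3% parasitemia and 2.5% hematocrit were first exposed to compound for 72 h at 37 C; signals were normalised to artemisinin (0.29 uM) and vehicle wells.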

[2] = qHTS profiling for inhibitors of Plasmodium falciparum (DD2) proliferation (AID 743323); settings: lower = more inhibition; at 28.7 µM (top of the series) unless noted
In short: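 SYBR Green fluorescence (ex 485, em 535 nm) of lysed cultures gives parasite DNA content; wells normalized to artemisinin (0.29 uM) and DMSO controls. Infected red cells: 0.3% parasitemia, 2.5% hematocrit, 72 h, 37 C.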

[3] = qHTS profiling for inhibitors of Plasmodium falciparum (HB3) proliferation (AID 743324; active means well fitted curve in the direction sought with a large enough effect; an effect the other way counts as inactive or inconclusive;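 further: 100% = DMSO vehicle wells and 0% = artemisinin-treated control wells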); settings: Plasmodium falciparum HB3 blood-stage proliferation; at 28.7 µM (top of the series) unless noted
In short: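 SYBR Green fluorescence (485 ex/535 em) of lysed cultures, incubated overnight at room temperature in the dark, quantifies parasite DNA. Infected erythrocytes at 0.3% parasitemia and 2.5% hematocrit were exposed 72 h; values normalized to DMSO and 0.29 uM artemisinin controls.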

[4] = qHTS profiling of the MIPE4 collection as inhibitors of Plasmodium falciparum (3D7) proliferation (AID 743344);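 further: scaled between DMSO vehicle wells and 0.29 µM artemisinin as full inhibition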; settings: P. falciparum 3D7 in erythrocytes, SYBR Green DNA fluorescence, 72 h; at 28.5 µM (top of the series)
In short: as §1

[5] = qHTS profiling of the MIPE4 collection as inhibitors of Plasmodium falciparum (DD2) proliferation (AID 743345); settings: P. falciparum Dd2 in erythrocytes, SYBR Green DNA, 72 h; at 28.5 µM (top of the series) unless noted
In short: as §1

[6] = qHTS profiling of the MIPE4 collection as inhibitors of Plasmodium falciparum (DD2) proliferation (Rep 2) (AID 743346); settings: P. falciparum Dd2 in erythrocytes, SYBR Green DNA, 72 h; at 28.5 µM (top of the series)
In short: as §1

[7] = qHTS profiling of the MIPE4 collection as inhibitors of Plasmodium falciparum (HB3) proliferation (AID 743347);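 further: plate controls were DMSO vehicle wells for no effect and artemisinin wells for full effect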; settings: P. falciparum HB3 in erythrocytes, SYBR Green DNA, 72 h; at 28.5 µM (top of the series)
In short: as §1

[8] = High-throughput drug toxicity screening in the BPDCN cell line Gen2.2 (AID 1224824); settings: Gen2.2 BPDCN cells; at 45.8 µM (top of the series);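 further: cells exposed to compounds for 48 h before reading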
In short: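 Gen2.2 cells (500/well) in phenol red-free RPMI with 10% FBS were exposed to compounds for 48 h at 37 °C, 5% CO2. Viability was read by CellTiter-Glo luminescence and normalized to DMSO (100%) and 9.2 uM bortezomib (0%).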

[9] = High-throughput drug toxicity screening in the BPDCN cell line Cal-1 (AID 1224825); settings: Cal-1 BPDCN cell viability, qHTS; at 45.8 µM (top of the series)
In short: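 Percent activity derived from CellTiter-Glo luminescence, scaling DMSO to 100% and 9.2 uM final bortezomib to 0%. BPDCN Cal-1 cells (500/well, RPMI plus 10% FBS) incubated with compounds 48 hours at 37C before reading.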

[10] = qHTS assay for cell viability of HEK293 cells (AID 743288; active means well fitted curve in the direction sought with a large enough effect; an effect the other way counts as inactive or inconclusive; further: on the % scale 0 is the no-effect control and ±100 the full control effect; nearly all actives have a fitted effect of over 50% in size); settings: ATP luminescence (CellTiter-Glo), 18 h; max response: stronger effect = lower value
In short: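 After 18 h compound exposure at 37 C, parental HEK293 cells (2,000/well) are lysed with CellTiter-Glo and luminescence is read following 30 min at room temperature.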

[11] = qHTS assay for cell viability of the p53RE-bla HCT-116 cell line (AID 743292; active means well fitted curve in the direction sought with a large enough effect; an effect the other way counts as inactive or inconclusive; further: on the % scale 0 is the no-effect control and ±100 the full control effect; nearly all actives have a fitted effect of over 55% in size)
In short: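 Compound-exposed HCT-116 (p53RE-bla) cells, 4,000 per well, were kept 16 h at 37 C following a 5 h preincubation. Cell number was estimated from total ATP by CellTiter-Glo luminescence read after 30 min at room temperature.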

Row | SMILES | remaining parasite growth % (stronger effect = lower value) [1] [%] | activity, percent of control [2] [%] | remaining proliferation (% of control), lower = more inhibition [3] [%] | parasite growth, % of DMSO control [4] [%] | parasite growth remaining, % of DMSO control (lower = more inhibition) [5] [%] | parasite growth, % of control (lower = inhibition) [6] [%] | growth, % of control [7] [%] | cell viability, % of control (lower = more cytotoxic) [8] [%] | viability (% of control) [9] [%] | max response [10] | Potency [11]
1 | CC(C)[C@H]1C(=O)N[C@H](CO)Cc2c[nH]c3cccc(c23)N1C | 107 | 97.3 | 80 | 87.1 | 97.6 | 147 | 88.8 | 391 | 82.8 |  | 
2 | O=C(O)CNC(=O)c1c(O)c2ccccc2n(Cc2ccccc2)c1=O |  |  |  | 88 | 93.4 | 75.1 | 105 | 256 | 132 |  | 
3 | CC(=Cc1csc(C)n1)[C@@H]1C[C@H]2O[C@@H]2CCC[C@H](C)[C@@H](O)[C@@H](C)C(=O)C(C)(C)[C@@H](O)CC(=O)O1 |  |  |  | 14.6 | 16.1 | 36.4 | 12.9 | 50.1 | 26.8 |  | 
4 | CCCN1CCO[C@@H]2c3cc(O)ccc3OC[C@@H]21 |  |  |  | 98.1 | 99.7 | 91 | 77.3 | 209 | 16.6 |  | 
5 | CCCCCC[C@H]1C(=O)O[C@H](C)[C@H](NC(=O)c2cccc(NC=O)c2O)C(=O)O[C@@H](C)[C@@H]1OC(=O)CC(C)C |  |  |  | 12 | 17.3 | 14.5 | 26.2 | 177 | 85.6 | -27.4% (inactive) | 
6 | O=C(Nc1ccncc1)C(=O)c1cn(Cc2ccc(Cl)cc2)c2ccccc12 |  |  |  | 91 | 85.2 | 81.4 | 78.4 | 73.9 | 16.2 |  | 
7 | CCN(CC)C(=O)c1ccc(C2=CC3(CCNCC3)Oc3cccc(O)c32)cc1 |  |  |  | 21.1 | 42.1 | 14.4 | 38.8 | 122 | 79 |  | 
8 | CC(C)(O)C(=O)Nc1ccc([N+](=O)[O-])c(C(F)(F)F)c1 |  |  |  | 82.8 | 97.4 | 70.6 | 79 | 21 | 14.7 | -8.24% (inactive) | inactive
9 | COc1ccc2c(c1)CN(C)CC2c1ccc(Cl)c(Cl)c1 (stereo not given) |  |  |  | 12.3 | 40.2 | 15.9 | 9.4 | 41 | 12.2 |  | 
